From PubChem BioAssay (EPA / NIEHS)
Values joined by “and” are separate entries in the source; they are usually repeats but may differ in a detail not shown here. Equal values may be shown once. Some structures have more than one record in an assay (separate samples or runs), and their calls can disagree. Active and inactive are the calls of the source. How the source made its calls: active means hit-call score of the fitted dose curve at least 0.9, where 1 is the maximum; inactive means score below 0.9.

assay: APR_HepG2_CellCycleArrest_24hr: Apredica 24-hour HepG2 Assay for Cell Cycle Arrest (AID 2282905); settings: imaging, actives raise or lower the signal;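 further: cell cycle arrest scored as ratio of 2N to 4N nuclear DNA content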
Method: APR_HepG2_24hr is a cell-based, multiplexed-readout assay that uses HepG2, a human liver cell line, with measurements taken at 24 hours after chemical dosing in a 384-well plate.APR_HepG2_CellCycleArrest_24hr is one of 10 assay component(s) measured or calculated from the APR_HepG2_24hr assay. It is designed to make measurements of cell phenotype, a form of morphology reporter, as detected with fluorescence intensity signals by HCS Fluorescent Imaging technology.Data from the assay component APR_HepG2_CellCycleArrest_24hr was analyzed into 1 assay endpoint. This assay endpoint, APR_HepG2_CellCycleArrest_24hr, was analyzed with bidirectional fitting relative to DMSO as the negative control and baseline of activity. Using a type of morphology reporter, measures of all nuclear dna for gain or loss-of-signal activity can be used to understand the signaling at the pathway-level as they relate to the gene . Furthermore, this assay endpoint can be referred to as a primary readout, because this assay has produced multiple assay endpoints where this one serves a signaling function. To generalize the intended target to other relatable targets, this assay endpoint is annotated to the cell cycle intended target family, where the subfamily is arrest.
Cells were treated with dimethyl sulfoxide (DMSO) as a solvent control at a final concentration of 0.5% v/v or with compounds in DMSO with a resulting final DMSO concentration of 0.5% v/v. Compound treatment was done at concentrations of 0.39, 0.78, 1.56, 3.12, 6.24, 12.5, 25, 50, 100, and 200 uM in duplicate on each plate. Cells were treated with compounds for 1, 24, or 72 hr. Carbonyl […] m-chloro-phenylhydrazone (CCCP) and taxol were used as positive controls for mitochondrial function and cytoskeletal stability, respectively; DMSO served as the negative control for this experiment. Cells were fixed by the direct addition of 50 uL formaldehyde in Hank's Balanced Salt Solution (HBSS) to a final concentration of 3.7%. After incubation in the fixation medium for 30 min at room temperature (293-298 K), cells were rinsed twice with HBSS and treated with cell permeabilization buffer (16 uL of 0.5% Triton X-100) for 10 min at room temperature (293-298 K) before labeling. For mitochondrial membrane potential and mitochondrial measurements, pre-fixed cells were incubated with 50 uL of MitoTracker Red CMXRos (Invitrogen) at a concentration of 250 nM for 30 min before fixation. In the remaining cases, post-fixed cells were labeled by incubation with a multiplexed mixture of primary antibodies in HBSS for 60 min at room temperature (293-298 K) to detect immunoreactivity of c-Jun (1:500), phospho-histone H3 (1:100), phospho-histone H2A.x (1:200), p53 (1:400), alpha-tubulin (1:200) and Hoechst 33342 (2 ug/mL). Cells were labeled for multiplexed imaging on two separate plates: a) Hoechst 33342, MitoTracker Red, phospho-histone H3, and alpha-tubulin, and b) Hoechst 33342, phospho-histone H2A.x, and c-Jun. A final rinse with HBSS (50 uL) was performed before analysis. The primary and secondary antibodies for the proteins were phospho-histone H3 (rabbit anti-phospho-histone H3 and FITC-donkey anti-rabbit IgG), phospho-histone H2A.x (mouse anti-phospho-histone H2A.x and FITC-donkey anti-mouse IgG), c-Jun (rabbit anti-phospho-c-Jun and Cy3-donkey anti-rabbit IgG), p53 (sheep anti-p53 and Cy5-donkey anti-sheep IgG), alpha-tubulin (mouse anti-alpha-tubulin and Cy5-donkey anti-mouse IgG). These antibodies are available as the CellCiphr HepG2 assay kit (Millipore).Digital images of each well were captured using a Cellomics ArrayScan VTI (Thermo Scientific Cellomics) (0.8 NA objective, 0.63x optical coupler, and XF-93 filter set) at 20x magnification. The images were acquired using the autofocus feature of the ArrayScan instrument, which entails the following steps. First, the camera focuses on channel 1 (Hoechst 33342), where nuclei are identified. Second, a Z offset of 1 um is used for capturing mitochondria (MitoTracker Red). […]

SMILES	outcome	AC50
CCS(=O)(=O)c1cccnc1S(=O)(=O)NC(=O)Nc1nc(OC)cc(OC)n1	inactive	
Oc1cc(Cl)ccc1Oc1ccc(Cl)cc1Cl	inactive	9.18 µM (active) and 20.4 µM (active)
CNC(=O)/C=C(\C)OP(=O)(OC)OC	inactive	
O=C(O)COc1ccc(Cl)cc1Cl	inactive	
CCOC1Oc2ccc(OS(C)(=O)=O)cc2C1(C)C (stereo not given)	inactive	
N#CN	inactive	
CCCN(CCOc1c(Cl)cc(Cl)cc1Cl)C(=O)n1ccnc1		101 µM (active)
COC(=O)c1ccccc1CS(=O)(=O)NC(=O)Nc1nc(OC)cc(OC)n1	inactive	
CC1(C)C(C=C(Cl)Cl)C1C(=O)OC(C#N)c1ccc(F)c(Oc2ccccc2)c1 (stereo not given)	inactive	
Oc1ccc(Cl)cc1Cc1ccccc1	inactive	102 µM (active) [middle of 4 runs]
Cc1cc(C)nc(NC(=O)NS(=O)(=O)c2ccccc2C(=O)OC2COC2)n1	inactive	
O=C1c2ccccc2C(=O)N1SC(Cl)(Cl)Cl	inactive	
COC(=O)c1ccccc1S(=O)(=O)NC(=O)N(C)c1nc(C)nc(OC)n1	inactive	
CC(C)N(C(=O)COc1nnc(C(F)(F)F)s1)c1ccc(F)cc1	inactive	
O=C(Nc1ccccc1)Nc1cnns1	inactive	
O=[N+]([O-])/N=C1\NCCN1Cc1ccc(Cl)nc1	inactive	
O=[N+]([O-])c1c(Cl)c(Cl)c(Cl)c(Cl)c1Cl	inactive	
OCCOc1ccccc1	inactive	
C[C@H]1[C@H](c2ccc(Cl)cc2)SC(=O)N1C(=O)NC1CCCCC1	inactive	

SMILES	outcome	AC50
CC(C)OC(=O)Nc1cccc(Cl)c1	inactive	
COC(=O)c1ccccc1S(=O)(=O)NC(=O)Nc1nc(C)nc(OC)n1	inactive	
COc1cc(OC)nc(NC(=O)NS(=O)(=O)c2cc(NC=O)ccc2C(=O)N(C)C)n1	inactive	
C#CCN1C(=O)COc2cc(F)c(N3C(=O)C4=C(CCCC4)C3=O)cc21	inactive	
Clc1ccccc1-c1nnc(-c2ccccc2Cl)nn1		67.6 µM (active)
CCN(CC)C(=O)SCc1ccc(Cl)cc1	inactive	
O=S(=O)(O)C(F)(F)C(F)(F)C(F)(F)C(F)(F)C(F)(F)C(F)(F)C(F)(F)C(F)(F)F	inactive	
CC(C)(C)C(O)C(Oc1ccc(Cl)cc1)n1cncn1 (stereo not given)	inactive	97.1 µM (active) and 78.4 µM (active)
CNC(=O)CSP(=S)(OC)OC	inactive	
COP(=O)(OC)OC=C(Cl)Cl		99.1 µM (active)
CNC(=O)Oc1cccc(N=CN(C)C)c1	inactive	
O=S1OCC2C(CO1)C1(Cl)C(Cl)=C(Cl)C2(Cl)C1(Cl)Cl (stereo not given)	inactive	
COP(=S)(OC)Oc1ccc(SC)c(C)c1	inactive	
CCCN(CCC)c1c([N+](=O)[O-])cc(C(F)(F)F)cc1[N+](=O)[O-]	inactive	
N#Cc1c(Cl)c(Cl)c(Cl)c(C#N)c1Cl	inactive	
O=C(O)C(F)(F)C(F)(F)C(F)(F)C(F)(F)C(F)(F)C(F)(F)C(F)(F)F	inactive	
COc1nn(CSP(=S)(OC)OC)c(=O)s1	inactive	
COP(=S)(OC)Oc1ccc([N+](=O)[O-])cc1	inactive	
